# Assay results from article PMC7862700, “An all-to-all approach to the identification of sequence-specific readers for epigenetic DNA modifications on cytosine”.
# Legend:
# Assay in all cases: DAPPL (digital affinity profiling via proximity ligation, sequencing); 10 mM Tris-HCl pH 7.5, 50 mM NaCl, 1 mM DTT, 4% glycerol, room temperature, 30 min; GST-TFs on glutathione beads, 16-mer random dsDNA library, 0.1% formaldehyde crosslink after washing; high values mean tight binding
# Conditions in all cases: protein: recombinant; tags: N-terminal GST; dsDNA, one strand shown
# FLI1 = target: T1, FLI1 (Homo sapiens, UniProt Q01543 1-452)
# T1 sequence: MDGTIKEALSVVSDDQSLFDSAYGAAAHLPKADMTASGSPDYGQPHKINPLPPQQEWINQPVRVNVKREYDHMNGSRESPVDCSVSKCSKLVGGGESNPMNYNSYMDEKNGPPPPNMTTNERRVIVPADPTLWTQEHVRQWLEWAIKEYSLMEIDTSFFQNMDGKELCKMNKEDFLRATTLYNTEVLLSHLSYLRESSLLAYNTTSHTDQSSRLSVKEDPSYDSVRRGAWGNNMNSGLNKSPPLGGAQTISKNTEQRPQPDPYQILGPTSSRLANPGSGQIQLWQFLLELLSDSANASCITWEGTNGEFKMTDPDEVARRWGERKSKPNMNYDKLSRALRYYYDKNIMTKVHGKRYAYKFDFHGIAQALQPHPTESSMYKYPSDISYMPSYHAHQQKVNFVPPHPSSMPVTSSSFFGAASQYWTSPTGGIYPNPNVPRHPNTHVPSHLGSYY
# Procedure, shortened: (§1)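 Pools of DNA-barcoded human transcription factors, expressed in yeast as GST fusions on glutathione beads and combined with a tag-only sample, were incubated with 200 nmole of a 16-mer random double-stranded DNA library. Incubation took 30 min at room temperature in Tris/NaCl/DTT/glycerol buffer and was followed by washing, 0.1% formaldehyde crosslinking, proximity ligation (BsaI/T4 ligase, 1 h, 37 °C), PCR amplification and sequencing on an Illumina NextSeq500. Binding signal is the ratio of a hexamer's read frequency for a factor to its frequency for the tag-only sample.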
# ELK1 = target: T2, ELK1 (Homo sapiens, UniProt P19419 1-428)
# T2 sequence: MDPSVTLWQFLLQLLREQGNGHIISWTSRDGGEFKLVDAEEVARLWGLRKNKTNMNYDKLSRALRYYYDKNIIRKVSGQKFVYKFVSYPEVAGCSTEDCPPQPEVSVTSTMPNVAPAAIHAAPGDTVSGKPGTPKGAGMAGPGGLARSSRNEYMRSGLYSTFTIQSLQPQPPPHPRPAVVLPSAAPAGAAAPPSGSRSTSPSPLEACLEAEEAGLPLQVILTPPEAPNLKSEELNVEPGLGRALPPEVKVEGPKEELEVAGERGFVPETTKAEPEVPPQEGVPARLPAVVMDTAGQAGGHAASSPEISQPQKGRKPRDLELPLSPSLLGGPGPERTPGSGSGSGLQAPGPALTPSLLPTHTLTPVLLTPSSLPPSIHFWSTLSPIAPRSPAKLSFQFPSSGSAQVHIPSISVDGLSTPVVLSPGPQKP
# Procedure, shortened: as §1
# GABPA = target: T3, GABPA (Homo sapiens, UniProt Q06546 1-454)
# T3 sequence: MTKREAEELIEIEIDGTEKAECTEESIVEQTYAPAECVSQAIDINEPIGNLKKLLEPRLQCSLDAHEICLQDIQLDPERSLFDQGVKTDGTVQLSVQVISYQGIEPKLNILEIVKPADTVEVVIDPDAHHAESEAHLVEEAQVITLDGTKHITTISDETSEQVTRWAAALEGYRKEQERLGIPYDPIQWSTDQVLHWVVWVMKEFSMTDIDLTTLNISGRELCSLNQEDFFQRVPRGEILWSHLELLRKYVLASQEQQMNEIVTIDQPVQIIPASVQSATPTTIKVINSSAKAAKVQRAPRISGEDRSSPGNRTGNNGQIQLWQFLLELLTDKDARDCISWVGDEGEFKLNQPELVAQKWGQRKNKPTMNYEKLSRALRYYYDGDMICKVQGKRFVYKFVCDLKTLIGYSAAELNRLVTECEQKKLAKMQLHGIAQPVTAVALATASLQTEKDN
# Procedure, shortened: as §1
# ERG = target: T4, ERG (Homo sapiens, UniProt P11308 1-479)
# T4 sequence: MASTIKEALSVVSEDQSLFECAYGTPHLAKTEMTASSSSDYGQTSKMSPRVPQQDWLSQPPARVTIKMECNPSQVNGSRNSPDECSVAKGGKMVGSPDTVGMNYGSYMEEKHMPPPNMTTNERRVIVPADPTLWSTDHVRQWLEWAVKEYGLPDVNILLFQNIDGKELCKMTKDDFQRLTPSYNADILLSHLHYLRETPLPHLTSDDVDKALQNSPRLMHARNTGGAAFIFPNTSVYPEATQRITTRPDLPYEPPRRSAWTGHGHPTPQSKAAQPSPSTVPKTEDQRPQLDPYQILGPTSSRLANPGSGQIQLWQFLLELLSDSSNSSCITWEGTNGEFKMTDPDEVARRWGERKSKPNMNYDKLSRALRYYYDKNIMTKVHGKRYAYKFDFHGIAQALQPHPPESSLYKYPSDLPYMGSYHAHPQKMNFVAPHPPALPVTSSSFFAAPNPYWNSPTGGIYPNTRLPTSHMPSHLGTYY
# Procedure, shortened: as §1
# ELF1 = ELF1 (Homo sapiens, UniProt P32519 1-619)
# ELF1, sequence (P32519 whole entry): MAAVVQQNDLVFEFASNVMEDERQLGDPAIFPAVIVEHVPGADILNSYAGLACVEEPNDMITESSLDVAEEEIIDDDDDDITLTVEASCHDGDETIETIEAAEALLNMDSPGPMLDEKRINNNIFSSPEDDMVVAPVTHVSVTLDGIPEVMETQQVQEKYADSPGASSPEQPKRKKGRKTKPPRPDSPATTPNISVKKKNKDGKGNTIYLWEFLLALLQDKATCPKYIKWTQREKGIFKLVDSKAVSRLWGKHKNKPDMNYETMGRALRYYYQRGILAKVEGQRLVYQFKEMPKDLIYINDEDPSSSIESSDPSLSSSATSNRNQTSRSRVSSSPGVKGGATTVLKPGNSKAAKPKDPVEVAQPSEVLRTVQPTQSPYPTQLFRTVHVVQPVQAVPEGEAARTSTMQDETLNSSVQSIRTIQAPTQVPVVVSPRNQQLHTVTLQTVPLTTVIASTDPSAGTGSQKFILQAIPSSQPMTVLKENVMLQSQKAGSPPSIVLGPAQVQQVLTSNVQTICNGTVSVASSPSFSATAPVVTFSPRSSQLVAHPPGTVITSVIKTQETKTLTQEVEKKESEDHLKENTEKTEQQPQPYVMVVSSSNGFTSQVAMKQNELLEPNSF
# Procedure, shortened: as §1
# EHF = target: T5, EHF (Homo sapiens, UniProt Q9NZC4 1-300)
# T5 sequence: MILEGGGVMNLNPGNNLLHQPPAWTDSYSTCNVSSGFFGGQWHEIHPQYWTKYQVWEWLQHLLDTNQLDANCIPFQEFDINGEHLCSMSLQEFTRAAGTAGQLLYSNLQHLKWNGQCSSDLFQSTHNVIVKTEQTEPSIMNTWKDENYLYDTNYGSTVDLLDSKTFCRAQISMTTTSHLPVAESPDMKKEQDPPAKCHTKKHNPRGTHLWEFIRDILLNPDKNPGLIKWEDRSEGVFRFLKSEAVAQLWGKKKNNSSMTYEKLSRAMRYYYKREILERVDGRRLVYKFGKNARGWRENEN
# Procedure, shortened: as §1
# SPI1 = SPI1 (Homo sapiens, UniProt P17947 1-270)
# Procedure, shortened: as §1
# SPIB = SPIB (Homo sapiens, UniProt Q01892 1-262)
# SPIB, sequence (Q01892 whole entry): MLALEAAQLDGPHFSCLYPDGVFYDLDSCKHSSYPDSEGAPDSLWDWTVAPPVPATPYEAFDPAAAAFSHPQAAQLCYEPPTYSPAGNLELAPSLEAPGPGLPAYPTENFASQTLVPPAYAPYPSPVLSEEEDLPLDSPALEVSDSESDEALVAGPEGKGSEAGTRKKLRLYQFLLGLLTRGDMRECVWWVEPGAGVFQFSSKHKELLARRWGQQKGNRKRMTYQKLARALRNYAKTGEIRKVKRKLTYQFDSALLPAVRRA
# Procedure, shortened: as §1
# ELK3 = target: T6, ELK3 (Homo sapiens, UniProt P41970 1-407)
# T6 sequence: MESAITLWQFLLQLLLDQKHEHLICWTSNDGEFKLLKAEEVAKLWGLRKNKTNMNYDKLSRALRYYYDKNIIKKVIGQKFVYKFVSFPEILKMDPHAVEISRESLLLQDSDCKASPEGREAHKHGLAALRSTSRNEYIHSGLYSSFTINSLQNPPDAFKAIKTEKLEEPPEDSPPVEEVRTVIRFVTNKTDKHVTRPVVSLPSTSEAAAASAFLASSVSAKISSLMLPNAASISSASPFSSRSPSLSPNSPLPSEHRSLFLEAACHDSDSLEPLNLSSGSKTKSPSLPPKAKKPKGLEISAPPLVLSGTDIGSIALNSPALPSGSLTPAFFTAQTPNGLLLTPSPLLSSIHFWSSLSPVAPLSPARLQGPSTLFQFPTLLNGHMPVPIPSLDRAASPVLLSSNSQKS
# Procedure, shortened: as §1
sequence,measurement,setting,value
TAGTAT,binding signal,FLI1,"1.25 fold enrichment (6-mer frequency, TF over GST control)"
same,binding signal,ELK1,"1.34 fold enrichment (6-mer frequency, TF over GST control)"
same,binding signal,GABPA,"1.28 fold enrichment (6-mer frequency, TF over GST control)"
same,binding signal,ERG,"1.23 fold enrichment (6-mer frequency, TF over GST control)"
same,binding signal,ELF1,"1.29 fold enrichment (6-mer frequency, TF over GST control)"
same,binding signal,EHF,"1.38 fold enrichment (6-mer frequency, TF over GST control)"
same,binding signal,SPI1,"1.23 fold enrichment (6-mer frequency, TF over GST control)"
same,binding signal,SPIB,"1.33 fold enrichment (6-mer frequency, TF over GST control)"
same,binding signal,ELK3,"1.15 fold enrichment (6-mer frequency, TF over GST control)"
